# Test results as given in PubChem BioAssay.
# The source made the active and inactive calls.
# Assays:
# [1] = tested on: Plasmodium falciparum Sir2 (PF13_0152, Sir2A); assay: Plasmodium falciparum Sir2A binding compounds – biochemical, small-molecule microarray, 635 nm fluorescence, primary screen (AID 1098); details: fluorescence 635 nm, higher = more signal;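 also: score merges spot fluorescence intensity with its signal-to-noise ratio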
# [2] = probe aDKK1 binding to arrayed compounds – biochemical, biotinylated probe, 635/667 nm fluorescence, primary screen (AID 1099); details: small-molecule microarray, higher = more signal;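 also: score merges 667nm spot fluorescence with signal to noise across triplicate slides; reference of the scale not given here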
# [3] = probe aCHRDL2 binding to arrayed compounds – biochemical, biotinylated probe, 635/667 nm fluorescence, primary screen (AID 1100); details: small-molecule microarray, higher = more signal
# [4] = change in splice reporter luminescence, either direction, cell-based, HEK293, spliceosome inhibition project, primary screen (AID 1101); details: HEK293 splicing luciferase reporter, 24 h, higher = more signal, called active from +8 up or from −8 down;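 also: HEK293 cells carrying a splicing-competent luciferase reporter gene; test concentration not given here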
# [5] = target: Fibroblast growth factor 10 (Homo sapiens) (UniProt O15520); assay: compounds binding fibroblast growth factor 10 – biochemical, small-molecule microarray, 635 nm fluorescence, primary screen (AID 1102); details: FGF10 binding, fluorescence 635 nm, higher = more signal
# [6] = tested on: glycogen synthase kinase-3 (GSK3A per assay name; protocol says GSK3B); assay: compounds binding glycogen synthase kinase-3 – biochemical, small-molecule microarray, 635 nm fluorescence, GSK3A, primary screen (AID 1103); details: fluorescence 635 nm, higher = more signal; also: the record names both GSK3A and GSK3B
# [7] = target: Epidermal growth factor receptor (Homo sapiens) (UniProt P00533); assay: compounds binding epidermal growth factor receptor – biochemical, small-molecule microarray, 635 nm fluorescence, primary screen (AID 1104); details: EGFR binding, higher = more signal;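 also: score merges 667 nm emission intensity with spot signal to noise over triplicate slides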
# [8] = target: Follistatin-related protein 3 (Homo sapiens) (UniProt O95633); assay: compounds binding follistatin-related protein 3 – biochemical, small-molecule microarray, 635 nm fluorescence, primary screen (AID 1105); details: FSTL3 binding, higher = more signal;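 also: score merges emission near 667 nm and signal to noise per printed spot across three slides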
# [9] = target: Dickkopf-related protein 1 (Homo sapiens) (UniProt O94907); assay: small molecules binding DKK1 protein – biochemical, small-molecule microarray, 635 nm fluorescence scan, primary screen (AID 1106); details: higher = more signal;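 also: score merges emission near 667 nm with signal to noise over three replicate slides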
# [10] = tested on: Inhibin beta A chain (activin A); assay: small molecules binding activin A – biochemical, small-molecule microarray, 635 nm fluorescence scan, primary screen (AID 1107); details: INHBA, higher = more signal;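 also: mouse activin A protein probed at 4.33 µg/mL on printed slides; score merges bound-protein fluorescence near 667 nm with spot signal-to-noise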
# Sequence of Follistatin-related protein 3 (Homo sapiens) (O95633 whole entry, looked up): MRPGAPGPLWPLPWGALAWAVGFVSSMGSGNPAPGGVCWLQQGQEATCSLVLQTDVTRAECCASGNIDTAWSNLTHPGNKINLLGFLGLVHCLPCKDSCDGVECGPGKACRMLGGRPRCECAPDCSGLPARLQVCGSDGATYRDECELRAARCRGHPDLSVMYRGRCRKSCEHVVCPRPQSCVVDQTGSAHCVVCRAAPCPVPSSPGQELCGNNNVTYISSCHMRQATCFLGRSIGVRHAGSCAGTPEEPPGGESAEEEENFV
# Sequence of Epidermal growth factor receptor (Homo sapiens) (P00533 whole entry, looked up): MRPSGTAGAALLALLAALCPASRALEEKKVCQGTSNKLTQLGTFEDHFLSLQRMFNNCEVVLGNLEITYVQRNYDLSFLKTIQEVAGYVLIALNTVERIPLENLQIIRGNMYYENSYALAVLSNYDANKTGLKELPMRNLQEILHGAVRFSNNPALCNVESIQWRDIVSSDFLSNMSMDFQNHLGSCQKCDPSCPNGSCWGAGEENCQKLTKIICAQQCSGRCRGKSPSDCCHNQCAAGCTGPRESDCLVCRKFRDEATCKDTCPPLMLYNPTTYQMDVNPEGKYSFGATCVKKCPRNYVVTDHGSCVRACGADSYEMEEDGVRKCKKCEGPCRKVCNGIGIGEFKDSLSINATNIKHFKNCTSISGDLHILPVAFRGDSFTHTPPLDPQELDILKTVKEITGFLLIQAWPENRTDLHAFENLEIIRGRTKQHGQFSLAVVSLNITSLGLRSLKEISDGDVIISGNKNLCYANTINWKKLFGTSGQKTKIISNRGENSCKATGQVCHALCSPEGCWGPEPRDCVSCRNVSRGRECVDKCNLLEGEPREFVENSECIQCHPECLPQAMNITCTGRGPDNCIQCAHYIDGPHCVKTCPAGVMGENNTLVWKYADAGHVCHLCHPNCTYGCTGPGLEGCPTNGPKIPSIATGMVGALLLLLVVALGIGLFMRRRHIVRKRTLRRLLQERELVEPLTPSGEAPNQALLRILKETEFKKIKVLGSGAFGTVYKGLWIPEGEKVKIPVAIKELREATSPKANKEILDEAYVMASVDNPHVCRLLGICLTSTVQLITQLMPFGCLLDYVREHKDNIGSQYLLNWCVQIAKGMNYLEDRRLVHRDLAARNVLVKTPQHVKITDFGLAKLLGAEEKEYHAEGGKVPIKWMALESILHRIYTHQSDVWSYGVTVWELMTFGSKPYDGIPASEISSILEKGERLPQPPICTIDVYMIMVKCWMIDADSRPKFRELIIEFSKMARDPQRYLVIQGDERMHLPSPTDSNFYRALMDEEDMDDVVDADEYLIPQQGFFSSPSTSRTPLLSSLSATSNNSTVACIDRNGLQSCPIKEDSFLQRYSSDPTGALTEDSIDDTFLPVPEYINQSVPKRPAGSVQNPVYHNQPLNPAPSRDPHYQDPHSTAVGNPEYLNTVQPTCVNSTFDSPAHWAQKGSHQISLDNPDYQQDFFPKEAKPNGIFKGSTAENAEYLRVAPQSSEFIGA
# Sequence of Dickkopf-related protein 1 (Homo sapiens) (O94907 whole entry, looked up): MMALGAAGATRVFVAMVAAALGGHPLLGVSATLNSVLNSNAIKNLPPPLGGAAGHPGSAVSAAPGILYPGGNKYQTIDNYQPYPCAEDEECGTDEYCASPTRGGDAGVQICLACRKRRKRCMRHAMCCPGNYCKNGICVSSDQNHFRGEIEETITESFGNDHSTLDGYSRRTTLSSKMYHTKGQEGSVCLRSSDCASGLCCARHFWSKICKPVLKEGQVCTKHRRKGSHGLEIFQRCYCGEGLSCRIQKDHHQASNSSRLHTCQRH
# Sequence of Fibroblast growth factor 10 (Homo sapiens) (O15520 whole entry, looked up): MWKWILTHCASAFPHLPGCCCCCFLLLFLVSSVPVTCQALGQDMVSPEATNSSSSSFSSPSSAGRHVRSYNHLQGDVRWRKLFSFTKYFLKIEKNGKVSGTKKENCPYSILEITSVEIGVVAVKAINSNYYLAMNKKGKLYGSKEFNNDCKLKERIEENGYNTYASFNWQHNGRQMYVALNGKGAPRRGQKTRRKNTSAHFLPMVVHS
Compound,composite z-score [1],composite z-score [2],composite z-score [3],z-score [4],composite z-score [5],composite z-score [6],composite z-score [7],composite z-score [8],composite z-score [9],composite z-score [10]
CN1C=C(C(=O)OCCS(C)(=O)=O)C(C(=O)OCCS(C)(=O)=O)=CC(CCCO)=CC1C1CC1 (stereo not given),-0.274,-0.209,-0.0925,0.788 (inactive),0.428,-0.256,-0.14,0.0695,-0.596,-0.0932
C=C[C@H](C)[C@@H](O)c1ccc(O)c2ccccc12,1.43,-0.302,-0.0488,-0.0352 (inactive),-0.152,-0.61,-0.775,-0.189,0.0078,1.28
CC(=O)NCCCC[C@@H]1NC(=O)[C@H]2C[C@@H](C(=O)NCCCCCC[N+](C)(C)C)[C@@H](c3cccc(OCCO)c3)N2C1=O,1.44,-0.104,-0.207,-1.6 (inactive),1.17,0.917,0.848,1.58,1.85,0.695
C=C(CCCC)C(=O)CC[C@H](OC(=O)c1cccnc1)c1cccc(OCCO)c1,0.681,-0.298,0.165,4.13 (inactive),0.309,-0.208,-0.502,-0.688,-0.219,1.29
COc1ccc(C#Cc2ccc3c(c2)[C@]2(C(=O)N3)[C@H](C(=O)NC[C@H](O)c3ccccc3)[C@H]3C(=O)O[C@H](c4ccccc4)[C@H](c4ccccc4)N3[C@@H]2c2ccc(OCCO)cc2)cc1,1.33,0.0324,0.236,-1.46 (inactive),1.25,1.28,0.487,1.26,0.31,0.123
C[C@]1(C(=O)NCc2ccccc2)c2ccccc2C(=O)N(Cc2cc(F)cc(C(F)(F)F)c2)[C@H]1c1ccc(CO)cc1,0.876,0.214,0.637,-0.102 (inactive),-0.384,-0.422,-0.505,-1.45,-1.21,-0.185
COCCCNC(=O)[C@@]1(c2ccc([N+](=O)[O-])cc2)CC(=O)N(CC23CC4CC(CC(C4)C2)C3)[C@@H]1c1ccc(CO)cc1,1.61,0.0245,-0.0133,0.00653 (inactive),1.22,1.31,0.905,1.48,1.08,0.703
CC(C)c1ccc(NN2C(C(O)c3c(F)cccc3Cl)C=CC3C(=O)N(c4ccccc4)C(=O)C32)cc1 (stereo not given),0.683,1.24,1.13,-1.11 (inactive),0.62,0.852,0.389,0.766,-0.247,0.945
CC1=C2[C@@H](CCc3ccccc3)OB(O)C[C@@H]2n2c(=O)n(-c3ccccc3)c(=O)n2C1,0.897,-0.0992,-0.339,0.72 (inactive),0.355,0.255,0.249,0.894,0.565,0.421
C=CC(COC(C)=O)NS(=O)(=O)c1ccc(Br)cc1 (stereo not given),0.669,-0.461,-0.501,0.217 (inactive),0.632,0.903,0.642,1.01,0.684,0.12
C=CCN1C(=O)[C@]2(O[C@H](CCO)[C@@H]([Si](C)(C)c3ccc(OC)cc3)[C@@H]2C)c2cc(NC(=O)[C@H](C)O)ccc21,1.45,-0.191,-0.159,-1.26 (inactive),1.27,0.984,-0.191,0.267,0.0607,0.197
C=CCOC(=O)[C@H]1[C@@H]2C(=O)O[C@@H](c3ccccc3)[C@@H](c3ccccc3)N2[C@@H](c2ccc(OCCOC(=O)[C@@H]3C[C@@H]4C(=O)NCC(=O)N4[C@@H]3c3ccc(O)cc3)cc2)[C@]12C(=O)Nc1ccccc12,1.24,-0.206,-0.167,-1.15 (inactive),1.14,1.19,0.457,1.34,0.535,0.217
C#CCN(C(/C=C/c1ccccc1)CO)C(C(=O)O)c1ccccc1 (stereo not given),-0.211,-0.285,-0.447,-1.89 (inactive),0.0698,-0.953,-0.0139,-0.435,0.122,-0.99
C=C[C@@H](COC(C)=O)N(Cc1ccccc1[N+](=O)[O-])S(=O)(=O)c1ccc(Br)cc1,1.31,0.278,-0.0205,-2.18 (inactive),0.863,1.16,1.2,1.39,1.82,1.16
COCCOC(=O)N1C(=O)[C@@]2(c3cc(C#CCNC(N)=O)ccc31)[C@H](C(=O)N1CCc3cc(OC)c(OC)cc3C1)[C@H]1C(=O)O[C@H](c3ccccc3)[C@H](c3ccccc3)N1[C@@H]2c1ccc(OCCO)cc1,1.06,-0.0141,-0.053,-0.0304 (inactive),1.28,-0.08,0.528,1.17,0.529,0.886
Cc1ccc(F)cc1S(=O)(=O)N[C@@H]1CCN(Cc2ccc(-c3ccccc3)cc2)C1,0.293,-0.188,-0.318,1.18 (inactive),0.927,0.205,0.156,0.239,0.138,0.42
CC(=O)Nc1cc(Br)ccc1C(=O)O,0.976,1.34,0.0861,-0.841 (inactive),0.225,0.157,-0.433,0.0984,-0.44,-0.27
Cc1ccc(S[C@]2(C(=O)NCC(C)C)CC(=O)N(Cc3ccccc3Cl)[C@@H]2c2ccc(CO)cc2)cc1,-0.248,0.254,0.94,0.35 (inactive),-0.756,-1.15,-1,-2.05,-1.77,-0.544
CCOC(=O)C1=CC[C@@H](c2ccccc2Cl)N(S(=O)(=O)c2ccc(C)cc2)C1,1.17,0.342,0.928,-1.97 (inactive),0.403,0.196,-0.138,0.0633,-0.794,0.304
CC(c1ccccc1)C(O)C1C=CC2C(=O)NC(=O)C2N1Nc1ccccn1 (stereo not given),0.459,0.0178,0.585,1.63 (inactive),0.831,0.767,0.532,1.01,0.481,1.41
C=C(CCCC)/C(=C/C[C@H](OC(C)=O)c1ccc(CO)o1)c1cnc2ccccc2c1,1.11,-0.179,-0.531,-0.276 (inactive),1.35,1.21,0.497,1.49,0.601,1.69
Cc1ccc([C@H]2C(C(=O)O)=C[C@@H](C)N2S(=O)(=O)c2ccc(C)cc2)cc1,1.23,0.353,0.841,0.709 (inactive),-0.564,-0.107,-0.19,-0.525,-1.13,1.02
C=CC[C@@]1(C(=O)O)N=C(c2ccc(OCCCO)cc2)O[C@@H]1c1ccccc1N=[N+]=[N-],1.48,1.08,1.2,0.0828 (inactive),0.291,0.658,-0.107,0.316,-0.227,1.46
COC(=O)[C@@]1(Cc2ccc(F)cc2)[C@H]2c3cc(C(=O)N4CCCC4)n(Cc4cccc5ccccc45)c3C[C@H]2CN1C(=O)c1ccccc1,1.53,0.479,0.854,-2.29 (inactive),0.427,-0.423,0.329,0.286,-0.538,0.644
COC(=O)[C@@]1(Cc2ccc(OC)cc2)[C@H]2c3cc(C(=O)N4CCCC4)n(Cc4cc(F)cc5c4OCOC5)c3C[C@H]2CN1C(=O)c1ccccc1,0.782,0.9,0.984,-2.73 (inactive),0.608,0.573,0.0471,0.326,-0.451,0.795
COCCCNC(=O)[C@@]1(CCC(=O)OC(C)(C)C)N=C(c2ccc(OCCCO)cc2)O[C@H]1c1ccccc1CN=[N+]=[N-],1.62,0.965,1.08,-0.228 (inactive),1.56,1.13,0.123,0.932,0.119,0.471
COCCOC(=O)N1C(=O)[C@@]2(c3cc(C#CCNC(N)=O)ccc31)[C@H](c1ccc(O)cc1)N1[C@H](c3ccccc3)[C@H](c3ccccc3)OC(=O)[C@H]1[C@@H]2C(=O)NC[C@H](O)c1ccccc1,0.193,0.614,0.689,0.716 (inactive),1.05,0.727,0.222,1.34,1.52,0.342
